Screening results: PubChem BioAssay, National Center for Advancing Translational Sciences (NCATS)
This is a sample that favours compounds with a hit; in the whole collection about 7.4% have one here.
ELG1 genotoxic – inducers of genotoxicity in HEK293T ELG1-luciferase cells; 330,000 compounds, 1.3% hits; HEK293T ELG1-luciferase reporter, luminescence, 16 h; Potency, µM (top dose mostly 46 µM), usual class: activators; also: nearly all actives have a fitted effect of over 60% in size
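Quantitative HTS format in 1536-well plates. HEK293T ELG1-luciferase reporter cells receive test compound and are incubated 16 hr at 37 °C, 5% CO2; ONE-Glo added, 30 min room temperature, then luminescence read.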
FLuc counter – inhibits or activates purified firefly luciferase, miR-21 counter-screen | AID 588342 | 360,000 compounds, 6.9% hits | P08659 | Potency, µM (titrated, usually from 57.5 µM), hits mostly inhibitors | purified FLuc, Km substrates, luminescence inhibition; also: nearly all actives have a fitted effect of over 55% in size
Target sequence (P08659 whole entry, looked up): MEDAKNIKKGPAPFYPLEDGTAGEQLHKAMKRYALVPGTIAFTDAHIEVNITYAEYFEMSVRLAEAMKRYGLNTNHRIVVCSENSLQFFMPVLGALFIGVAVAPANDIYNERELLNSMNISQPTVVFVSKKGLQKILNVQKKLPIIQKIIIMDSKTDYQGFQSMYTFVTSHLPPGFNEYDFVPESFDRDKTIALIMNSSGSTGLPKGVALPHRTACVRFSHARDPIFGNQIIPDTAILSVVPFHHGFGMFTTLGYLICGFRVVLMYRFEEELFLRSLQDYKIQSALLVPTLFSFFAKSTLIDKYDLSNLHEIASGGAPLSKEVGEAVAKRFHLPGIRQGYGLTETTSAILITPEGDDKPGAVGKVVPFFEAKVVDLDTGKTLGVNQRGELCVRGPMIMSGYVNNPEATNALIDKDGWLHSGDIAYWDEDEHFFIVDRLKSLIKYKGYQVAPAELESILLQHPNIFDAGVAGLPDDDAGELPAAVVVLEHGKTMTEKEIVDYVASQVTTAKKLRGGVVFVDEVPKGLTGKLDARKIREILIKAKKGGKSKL
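Purified P. pyralis luciferase (10nM final) with 10uM D-luciferin and 10uM ATP (Km levels) in 50mM Tris acetate pH 7.5, 10mM Mg acetate, 0.01% Tween-20, 0.05% BSA; qHTS 6-point titration, ~60 µM downward; luminescence read.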
NPC1 promoter act – activators of NPC1 promoter. Potency, µM (titrated, usually from 9.22 µM), actives largely listed as activators. 320,000 compounds, 2.4% hits. Huh7 NPC1 promoter luciferase reporter, 24 h. AID 485313; also: nearly all actives have a fitted effect of over 60% in size
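NPC1 promoter–luciferase Huh7 cells; 24 h compound; luminescence.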
SMN2 splice enh – increases expression of the SMN2 splice variant; HEK293 SMN2-luciferase splicing reporter, luminescence, 30-36 h; AID 1458; Potency, µM (titrated, usually from 46.1 µM), actives largely listed as activators; 210,000 compounds, 2.8% hits; also: nearly all actives have a fitted effect of over 55% in size
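qHTS luciferase splicing reporter: luminescence rises when SMN2 exon 7 is included in transfected HEK293 cells. Compound exposure lasted 30-36 h at 37C, with 4.5 mM final sodium butyrate as control, followed by a ONE-Glo read.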
Rab9 promoter act – activates the Rab9 promoter; Huh7 Rab9 promoter-luciferase reporter, luminescence, 24 h; Potency, µM (titrated, usually from 9.22 µM), most hits filed as activators; 320,000 compounds, 2.8% hits; also: nearly all actives have a fitted effect of over 60% in size
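Measured in stably transfected Huh7 cells bearing a Rab9 promoter–luciferase construct: 24 h compound treatment at 37 °C, followed by luminescence detection.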
Each line names hits and unclear results; the compound was inactive in the other large screens. Calls follow the shape of the dose curve; as a rule, active = well fitted curve in the direction sought with a large enough effect; inconclusive = small, poorly fitted or top-dose-only effect, or another doubt; inactive = no such curve, though single readings can be large; an effect the other way counts as inactive or inconclusive.

CC1CCC/C(=C\Nc2ccc3c(c2)OCO3)C1=O (stereo not given)	ELG1 genotoxic 10.3µM, FLuc counter 8.49µM, NPC1 promoter act inconclusive, SMN2 splice enh inconclusive, Rab9 promoter act inconclusive
CN(CCc1ccccc1)Cc1nc(-c2cnccn2)no1	none
CC(C)(C)c1ccc(NC(=O)c2ccccc2)c([N+](=O)[O-])c1	FLuc counter 4.26µM, NPC1 promoter act 0.447µM, Rab9 promoter act 0.501µM
COc1ccc(-c2c(C)nn(-c3ccccc3)c2N)cc1OC	SMN2 splice enh inconclusive
O=C1c2ccccc2CCC12N=NCC2c1ccc(Cl)cc1 (stereo not given)	FLuc counter 21µM
COC(C)=O	none (no result: ELG1 genotoxic, FLuc counter, NPC1 promoter act, Rab9 promoter act)
CN(C)c1ccc(C#Cc2ccc3cc(CCCO)oc(=O)c3c2)cc1	ELG1 genotoxic inconclusive, FLuc counter 1.7µM, NPC1 promoter act 2.8µM (no result: SMN2 splice enh)
O=C(c1cc(C(F)(F)F)cc(C(F)(F)F)c1)N1CCC2(CC1)CN(c1ncccn1)C2	none (no result: ELG1 genotoxic, FLuc counter, NPC1 promoter act, Rab9 promoter act)
CC(C)(C)c1ccc(Cn2cnc(-c3ccc([N+](=O)[O-])cc3)c2)cc1	ELG1 genotoxic inconclusive, FLuc counter 19µM, NPC1 promoter act inconclusive, Rab9 promoter act inconclusive
O=C(NCC1CC1)c1ccc2c3n(nc2c1)-c1ccccc1CO3	ELG1 genotoxic inconclusive, FLuc counter 0.48µM, NPC1 promoter act 0.35µM, Rab9 promoter act inconclusive (no result: SMN2 splice enh)
CSCCC(NS(=O)(=O)c1ccc2c(c1)oc(=O)n2C)C(=O)Nc1ccc(Cl)cc1 (stereo not given)	none (no result: ELG1 genotoxic, NPC1 promoter act, Rab9 promoter act)
CN1CCC2(CC1)CCN(C(=O)c1cc(C(F)(F)F)cc(C(F)(F)F)c1)CC2	none (no result: ELG1 genotoxic, FLuc counter, NPC1 promoter act, Rab9 promoter act)
COC(=O)c1cc(NC(=O)c2cc3c(-c4ccccc4F)nn(C)c3s2)cc(C(=O)OC)c1	none (no result: ELG1 genotoxic, NPC1 promoter act, Rab9 promoter act)
O=C(Nc1cccc(O)c1)c1ccc(Br)cc1	ELG1 genotoxic 5.8µM, FLuc counter 12µM, NPC1 promoter act inconclusive, Rab9 promoter act inconclusive
CCOC(=O)N1CCC(N2Cc3cccc(C(=O)Nc4ccc(OC)c(OC)c4)c3C2=O)CC1	FLuc counter 15.1µM
CC1(C)COC(c2coc3ccccc3c2=O)OC1	ELG1 genotoxic inconclusive, FLuc counter 17µM, SMN2 splice enh inconclusive
Cc1cccc(CCNC(=O)CN(c2ccc(C(C)C)cc2)S(=O)(=O)c2c(C)nn(C)c2C)c1	none (no result: ELG1 genotoxic, NPC1 promoter act, Rab9 promoter act)
O=C(Nc1ccccc1C(=O)O)c1cccc(NC(=O)c2ccc(Br)o2)c1	FLuc counter 19µM
C=CCOc1c(CNc2ccc(C(=O)O)cc2)cccc1OCC	FLuc counter 21µM, NPC1 promoter act inconclusive, SMN2 splice enh inconclusive, Rab9 promoter act inconclusive
O=C(Nc1ccccc1)Nc1cccc(-c2nnco2)c1	FLuc counter 15µM (no result: SMN2 splice enh)
Cc1nc2cccnc2n1C1CCN(C(=O)Nc2ccc(Cl)cc2)CC1	none (no result: ELG1 genotoxic, NPC1 promoter act, SMN2 splice enh, Rab9 promoter act)
CCCC(=O)c1ccc(N2CCCCC2)c(F)c1	ELG1 genotoxic inconclusive, FLuc counter 13µM, NPC1 promoter act inconclusive, Rab9 promoter act inconclusive
COc1ccc(-c2c(C)nn3c(N)c(-c4ccccc4)cnc23)cc1OC	FLuc counter inconclusive (no result: SMN2 splice enh)
O=C(O)c1c(-c2nccc3ccccc23)[nH]c(-c2ccccc2)c1S(=O)(=O)O	none (no result: ELG1 genotoxic, FLuc counter, NPC1 promoter act, Rab9 promoter act)
Cc1ccccc1-c1nc(C#N)c(N2CCC(C)CC2)o1	FLuc counter 24µM (no result: SMN2 splice enh)
S=C(N/N=C/c1ccc(Cl)cc1)N1CCOCC1	ELG1 genotoxic inconclusive, FLuc counter inconclusive
Nc1cc(Cl)ccc1Oc1ccc2ccccc2c1	ELG1 genotoxic inconclusive, FLuc counter inconclusive
O=C(Nc1nc2ccccc2[nH]1)C1CCCC1	ELG1 genotoxic inconclusive, FLuc counter 15µM, NPC1 promoter act 1.6µM, SMN2 splice enh 11µM, Rab9 promoter act 1.3µM
c1ccc(N2CCCCC2)c(Nc2nc3ccccc3n3cnnc23)c1	none (no result: SMN2 splice enh)
CCOC(=O)C1CCN(C(c2cccc(F)c2)c2c(O)cc(C)n(Cc3ccco3)c2=O)CC1 (stereo not given)	none (no result: ELG1 genotoxic, NPC1 promoter act, SMN2 splice enh, Rab9 promoter act)
COc1ccc(-n2cc(-c3ccc(Cl)cc3)[nH]c2=S)cc1	Rab9 promoter act 1.26µM (no result: SMN2 splice enh)
Cc1cc2nn(-c3ccc(Cl)cc3)nc2cc1N	ELG1 genotoxic inconclusive, FLuc counter 0.338µM, NPC1 promoter act inconclusive (no result: SMN2 splice enh)
COc1ccc2c3c(c(=O)oc2c1)C1O[C@](c2ccsc2)(Cc2ccccc21)O3	none (no result: ELG1 genotoxic, SMN2 splice enh)
Cc1cccc(C(=O)Nc2ccc(C(=O)/C=C/c3cccnc3)cc2)c1	ELG1 genotoxic inconclusive
Cc1ccc2nc(NC(=O)c3ccc(Cl)s3)sc2c1	ELG1 genotoxic 4.61µM, FLuc counter 1.69µM, NPC1 promoter act 1µM, SMN2 splice enh 12.6µM, Rab9 promoter act 0.562µM
